Assay in all cases: DAPPL (digital affinity profiling via proximity ligation, sequencing); 10 mM Tris-HCl pH 7.5, 50 mM NaCl, 1 mM DTT, 4% glycerol, room temperature, 30 min; GST-TFs on glutathione beads, 16-mer random dsDNA library, 0.1% formaldehyde crosslink after washing; high values mean tight binding
For one assay, the target named is T1, FEV (Homo sapiens, UniProt Q99581 1-238).
T1 sequence: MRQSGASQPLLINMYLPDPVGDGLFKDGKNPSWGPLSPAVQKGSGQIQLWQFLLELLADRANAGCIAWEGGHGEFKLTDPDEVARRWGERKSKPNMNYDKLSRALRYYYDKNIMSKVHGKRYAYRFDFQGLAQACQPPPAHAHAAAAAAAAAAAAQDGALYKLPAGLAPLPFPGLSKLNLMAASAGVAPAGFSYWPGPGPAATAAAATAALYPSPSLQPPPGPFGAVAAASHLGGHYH
The following applies: protein: recombinant; tags: N-terminal GST; dsDNA, one strand shown. An outline of the steps: (§1)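 Binding signal is defined as a hexamer's read frequency for one factor over its frequency for the tag-only sample. To obtain reads, GST-fused human transcription factors were expressed in yeast, captured on glutathione beads, barcoded with DNA and pooled with that sample. Pools met 200 nmole of a 16-mer random double-stranded DNA library in Tris/NaCl/DTT/glycerol buffer for 30 min at room temperature before washing, 0.1% formaldehyde crosslinking, proximity ligation (BsaI/T4 ligase, 1 h, 37 °C), PCR and Illumina NextSeq500 sequencing.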

A further assay concerns the target ETV5 (Homo sapiens, UniProt P41161 1-510). The settings on record: protein: recombinant; tags: N-terminal GST; dsDNA, one strand shown. The gist of the method:
as §1

Another assay deals with HSF1 (Homo sapiens, UniProt Q00613 1-529). The settings on record: protein: recombinant; tags: N-terminal GST; chain copies: 3; dsDNA, one strand shown. An outline of the steps:
as §1

The target of a further assay is T2, SPIC (Homo sapiens, UniProt Q8N5J4 1-248).
T2 sequence: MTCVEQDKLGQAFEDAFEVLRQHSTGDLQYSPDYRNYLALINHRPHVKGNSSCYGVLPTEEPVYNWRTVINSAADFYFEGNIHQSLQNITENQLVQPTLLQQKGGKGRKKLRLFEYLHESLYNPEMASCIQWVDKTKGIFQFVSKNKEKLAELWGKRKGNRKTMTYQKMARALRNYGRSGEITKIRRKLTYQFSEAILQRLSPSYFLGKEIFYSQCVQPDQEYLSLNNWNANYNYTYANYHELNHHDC
The settings on record: protein: recombinant; tags: N-terminal GST; dsDNA, one strand shown. The gist of the method: as §1

The next assay addresses ELF4 (Homo sapiens, UniProt Q99607 1-663). The following applies: protein: recombinant; tags: N-terminal GST; dsDNA, one strand shown. An outline of the steps:
as §1

Another assay has as its target T3, ELK4 (Homo sapiens, UniProt P28324-2 1-405).
T3 sequence: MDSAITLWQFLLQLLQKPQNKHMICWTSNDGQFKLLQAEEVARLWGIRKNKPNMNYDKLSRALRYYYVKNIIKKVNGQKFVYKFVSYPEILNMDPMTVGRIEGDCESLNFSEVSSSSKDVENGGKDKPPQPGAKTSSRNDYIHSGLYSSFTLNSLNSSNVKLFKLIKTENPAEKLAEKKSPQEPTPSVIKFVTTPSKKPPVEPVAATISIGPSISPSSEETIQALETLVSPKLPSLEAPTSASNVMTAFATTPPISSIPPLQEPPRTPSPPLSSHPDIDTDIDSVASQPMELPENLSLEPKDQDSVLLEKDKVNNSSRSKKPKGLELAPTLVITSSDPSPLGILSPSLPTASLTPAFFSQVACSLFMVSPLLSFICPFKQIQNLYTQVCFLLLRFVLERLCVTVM
The following applies: protein: recombinant; tags: N-terminal GST; dsDNA, one strand shown. The gist of the method:
as §1

In a further assay the target is T4, ETV2 (Homo sapiens, UniProt O00321 1-342).
T4 sequence: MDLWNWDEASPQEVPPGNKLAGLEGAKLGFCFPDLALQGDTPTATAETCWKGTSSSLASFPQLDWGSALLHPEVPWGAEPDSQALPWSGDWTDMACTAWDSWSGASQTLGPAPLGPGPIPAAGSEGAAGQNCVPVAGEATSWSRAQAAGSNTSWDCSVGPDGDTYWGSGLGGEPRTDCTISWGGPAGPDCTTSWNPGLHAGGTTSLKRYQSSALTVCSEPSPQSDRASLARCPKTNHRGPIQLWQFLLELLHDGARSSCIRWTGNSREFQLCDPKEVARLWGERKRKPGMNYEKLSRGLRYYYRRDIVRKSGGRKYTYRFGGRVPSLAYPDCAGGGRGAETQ
The settings on record: protein: recombinant; tags: N-terminal GST; dsDNA, one strand shown. The gist of the method: as §1

Another assay has as its target T5, ELF3 (Homo sapiens, UniProt P78545 1-371).
T5 sequence: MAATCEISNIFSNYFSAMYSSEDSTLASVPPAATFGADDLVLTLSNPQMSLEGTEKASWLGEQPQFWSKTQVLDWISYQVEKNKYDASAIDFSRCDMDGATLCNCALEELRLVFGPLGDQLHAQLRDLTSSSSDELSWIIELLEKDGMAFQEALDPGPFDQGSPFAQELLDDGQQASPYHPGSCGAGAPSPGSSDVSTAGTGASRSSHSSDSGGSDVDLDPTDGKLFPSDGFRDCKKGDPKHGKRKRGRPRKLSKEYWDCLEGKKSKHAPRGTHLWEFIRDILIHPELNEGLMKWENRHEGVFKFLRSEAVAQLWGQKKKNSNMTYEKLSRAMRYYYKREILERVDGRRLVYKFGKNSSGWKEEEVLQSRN
The settings on record: protein: recombinant; tags: N-terminal GST; dsDNA, one strand shown. The gist of the method: as §1

A further assay has as its target CRX (Homo sapiens, UniProt O43186 1-299). The following applies: protein: recombinant; tags: N-terminal GST; dsDNA, one strand shown. An outline of the steps: as §1
The next assay concerns the target ETV1 (Homo sapiens, UniProt P50549 1-477). The settings on record: protein: recombinant; tags: N-terminal GST; dsDNA, one strand shown. The gist of the method:
as §1

A further assay addresses T6, ERF (Homo sapiens, UniProt P50548 1-548).
T6 sequence: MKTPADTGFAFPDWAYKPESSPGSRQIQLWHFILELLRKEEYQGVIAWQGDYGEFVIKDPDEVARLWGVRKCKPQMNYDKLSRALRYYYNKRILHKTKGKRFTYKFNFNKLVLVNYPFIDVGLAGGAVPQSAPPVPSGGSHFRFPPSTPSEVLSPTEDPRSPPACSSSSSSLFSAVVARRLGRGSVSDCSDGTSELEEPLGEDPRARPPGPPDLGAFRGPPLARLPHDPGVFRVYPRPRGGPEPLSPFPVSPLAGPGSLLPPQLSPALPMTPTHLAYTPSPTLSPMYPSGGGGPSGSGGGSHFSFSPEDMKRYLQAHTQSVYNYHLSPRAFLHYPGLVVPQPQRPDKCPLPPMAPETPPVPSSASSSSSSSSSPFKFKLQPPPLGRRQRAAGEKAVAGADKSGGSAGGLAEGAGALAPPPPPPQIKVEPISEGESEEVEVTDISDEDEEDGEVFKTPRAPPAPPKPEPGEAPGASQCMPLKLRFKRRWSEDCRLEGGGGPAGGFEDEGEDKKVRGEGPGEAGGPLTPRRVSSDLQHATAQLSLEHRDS
The following applies: protein: recombinant; tags: N-terminal GST; dsDNA, one strand shown. An outline of the steps:
as §1

In another assay the target is T7, ETV3L (Homo sapiens, UniProt Q6ZN32 1-361).
T7 sequence: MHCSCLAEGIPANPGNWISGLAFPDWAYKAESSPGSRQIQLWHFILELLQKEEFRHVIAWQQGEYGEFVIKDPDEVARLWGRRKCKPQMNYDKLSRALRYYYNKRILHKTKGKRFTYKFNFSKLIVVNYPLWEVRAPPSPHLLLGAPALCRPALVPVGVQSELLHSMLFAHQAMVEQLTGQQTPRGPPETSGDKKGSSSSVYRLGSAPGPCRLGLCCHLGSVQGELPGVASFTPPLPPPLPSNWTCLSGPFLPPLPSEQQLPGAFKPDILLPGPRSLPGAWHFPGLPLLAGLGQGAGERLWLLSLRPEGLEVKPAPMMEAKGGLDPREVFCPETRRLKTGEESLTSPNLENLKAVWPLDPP
The settings on record: protein: recombinant; tags: N-terminal GST; dsDNA, one strand shown. An outline of the steps:
as §1

In a further assay the target is T8, ETS2 (Homo sapiens, UniProt P15036 1-469).
T8 sequence: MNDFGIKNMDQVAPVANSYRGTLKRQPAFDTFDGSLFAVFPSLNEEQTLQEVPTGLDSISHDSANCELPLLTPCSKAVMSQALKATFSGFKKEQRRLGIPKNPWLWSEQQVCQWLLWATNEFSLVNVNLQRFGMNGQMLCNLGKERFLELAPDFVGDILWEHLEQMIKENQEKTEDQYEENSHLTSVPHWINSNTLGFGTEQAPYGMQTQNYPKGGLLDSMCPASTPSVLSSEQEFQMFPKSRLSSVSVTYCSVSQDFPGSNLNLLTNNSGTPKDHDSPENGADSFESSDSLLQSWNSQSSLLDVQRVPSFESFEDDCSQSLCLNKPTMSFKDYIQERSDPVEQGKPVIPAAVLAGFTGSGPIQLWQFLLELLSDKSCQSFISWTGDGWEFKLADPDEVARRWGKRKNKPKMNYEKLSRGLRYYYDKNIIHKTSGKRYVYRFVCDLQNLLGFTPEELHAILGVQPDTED
The following applies: protein: recombinant; tags: N-terminal GST; dsDNA, one strand shown. An outline of the steps:
as §1

For the next assay, the target named is T9, SPDEF (Homo sapiens, UniProt O95238 1-335).
T9 sequence: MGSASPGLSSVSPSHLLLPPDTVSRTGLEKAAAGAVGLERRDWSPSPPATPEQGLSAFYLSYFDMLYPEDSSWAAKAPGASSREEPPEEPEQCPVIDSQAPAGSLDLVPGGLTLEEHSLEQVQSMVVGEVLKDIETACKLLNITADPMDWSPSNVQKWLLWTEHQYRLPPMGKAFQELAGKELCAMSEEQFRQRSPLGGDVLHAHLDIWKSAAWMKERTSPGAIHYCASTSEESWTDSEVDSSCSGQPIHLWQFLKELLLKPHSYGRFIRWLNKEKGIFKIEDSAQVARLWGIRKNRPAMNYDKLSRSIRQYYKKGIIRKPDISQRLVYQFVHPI
The settings on record: protein: recombinant; tags: N-terminal GST; dsDNA, one strand shown. The gist of the method:
as §1

The target in the next assay is T10, ETV7 (Homo sapiens, UniProt Q9Y603 1-341).
T10 sequence: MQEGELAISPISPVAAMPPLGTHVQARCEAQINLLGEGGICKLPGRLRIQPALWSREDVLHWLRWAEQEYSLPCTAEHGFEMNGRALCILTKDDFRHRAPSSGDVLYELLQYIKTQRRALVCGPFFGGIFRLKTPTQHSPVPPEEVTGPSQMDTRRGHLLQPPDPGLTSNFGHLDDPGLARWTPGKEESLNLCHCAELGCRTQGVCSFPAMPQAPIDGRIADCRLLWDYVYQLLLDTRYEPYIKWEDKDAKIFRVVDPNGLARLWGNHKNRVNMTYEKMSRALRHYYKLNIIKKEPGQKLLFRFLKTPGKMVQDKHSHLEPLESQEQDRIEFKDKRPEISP
The following applies: protein: recombinant; tags: N-terminal GST; dsDNA, one strand shown. The gist of the method:
as §1

The target of a further assay is T11, ELF5 (Homo sapiens, UniProt Q9UKW6-2 1-255).
T11 sequence: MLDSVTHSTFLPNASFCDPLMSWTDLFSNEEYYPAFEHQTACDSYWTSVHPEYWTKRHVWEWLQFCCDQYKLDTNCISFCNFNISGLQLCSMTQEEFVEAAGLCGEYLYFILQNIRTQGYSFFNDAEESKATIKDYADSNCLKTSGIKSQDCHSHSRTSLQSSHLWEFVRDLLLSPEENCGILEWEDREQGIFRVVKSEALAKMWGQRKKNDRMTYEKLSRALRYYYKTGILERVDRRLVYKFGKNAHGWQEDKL
The settings on record: protein: recombinant; tags: N-terminal GST; dsDNA, one strand shown. An outline of the steps:
as §1

The next assay deals with T12, ETV3 (Homo sapiens, UniProt P41162-2 1-143).
T12 sequence: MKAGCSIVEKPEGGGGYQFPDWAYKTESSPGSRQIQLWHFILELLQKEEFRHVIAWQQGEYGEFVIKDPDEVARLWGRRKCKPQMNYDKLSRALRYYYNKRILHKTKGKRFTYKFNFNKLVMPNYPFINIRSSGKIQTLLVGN
The following applies: protein: recombinant; tags: N-terminal GST; dsDNA, one strand shown. An outline of the steps:
as §1

The target in a further assay is ETV6 (Homo sapiens, UniProt P41212 1-452). The following applies: protein: recombinant; tags: N-terminal GST; dsDNA, one strand shown. The gist of the method: as §1
ETV6, sequence (P41212 whole entry): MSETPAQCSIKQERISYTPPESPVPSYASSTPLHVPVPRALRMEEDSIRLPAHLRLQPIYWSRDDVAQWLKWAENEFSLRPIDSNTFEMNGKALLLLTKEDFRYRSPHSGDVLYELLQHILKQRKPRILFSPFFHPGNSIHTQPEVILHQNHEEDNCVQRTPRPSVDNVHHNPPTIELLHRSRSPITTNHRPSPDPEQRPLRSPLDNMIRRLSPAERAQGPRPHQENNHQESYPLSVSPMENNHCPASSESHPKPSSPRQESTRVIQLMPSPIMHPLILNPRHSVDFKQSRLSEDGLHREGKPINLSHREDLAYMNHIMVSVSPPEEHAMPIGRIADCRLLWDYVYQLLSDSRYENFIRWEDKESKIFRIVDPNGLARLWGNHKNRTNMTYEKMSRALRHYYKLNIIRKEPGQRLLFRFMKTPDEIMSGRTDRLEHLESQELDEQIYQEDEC

HSF1, sequence (Q00613 whole entry): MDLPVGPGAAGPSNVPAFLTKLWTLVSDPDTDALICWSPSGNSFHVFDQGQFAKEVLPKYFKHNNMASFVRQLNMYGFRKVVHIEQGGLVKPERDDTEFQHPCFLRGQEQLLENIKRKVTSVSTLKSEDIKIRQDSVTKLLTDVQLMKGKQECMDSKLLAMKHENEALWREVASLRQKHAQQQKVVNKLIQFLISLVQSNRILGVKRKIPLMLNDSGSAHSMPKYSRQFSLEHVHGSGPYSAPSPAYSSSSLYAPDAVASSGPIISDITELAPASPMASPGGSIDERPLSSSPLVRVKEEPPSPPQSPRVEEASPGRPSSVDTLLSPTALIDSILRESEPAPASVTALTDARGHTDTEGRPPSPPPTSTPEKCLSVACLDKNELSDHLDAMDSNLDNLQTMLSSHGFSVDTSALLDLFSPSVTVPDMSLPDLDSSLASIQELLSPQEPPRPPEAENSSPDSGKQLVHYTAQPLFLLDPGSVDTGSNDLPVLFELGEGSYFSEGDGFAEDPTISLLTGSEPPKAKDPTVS
CRX, sequence (O43186 whole entry): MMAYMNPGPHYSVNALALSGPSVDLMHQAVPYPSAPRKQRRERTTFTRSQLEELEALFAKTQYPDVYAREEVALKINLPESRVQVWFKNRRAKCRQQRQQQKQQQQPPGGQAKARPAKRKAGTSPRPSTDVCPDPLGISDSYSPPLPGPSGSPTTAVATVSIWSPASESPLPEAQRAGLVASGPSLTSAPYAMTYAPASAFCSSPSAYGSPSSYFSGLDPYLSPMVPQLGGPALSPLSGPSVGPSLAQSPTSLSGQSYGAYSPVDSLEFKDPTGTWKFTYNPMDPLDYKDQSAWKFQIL
ETV5, sequence (P41161 whole entry): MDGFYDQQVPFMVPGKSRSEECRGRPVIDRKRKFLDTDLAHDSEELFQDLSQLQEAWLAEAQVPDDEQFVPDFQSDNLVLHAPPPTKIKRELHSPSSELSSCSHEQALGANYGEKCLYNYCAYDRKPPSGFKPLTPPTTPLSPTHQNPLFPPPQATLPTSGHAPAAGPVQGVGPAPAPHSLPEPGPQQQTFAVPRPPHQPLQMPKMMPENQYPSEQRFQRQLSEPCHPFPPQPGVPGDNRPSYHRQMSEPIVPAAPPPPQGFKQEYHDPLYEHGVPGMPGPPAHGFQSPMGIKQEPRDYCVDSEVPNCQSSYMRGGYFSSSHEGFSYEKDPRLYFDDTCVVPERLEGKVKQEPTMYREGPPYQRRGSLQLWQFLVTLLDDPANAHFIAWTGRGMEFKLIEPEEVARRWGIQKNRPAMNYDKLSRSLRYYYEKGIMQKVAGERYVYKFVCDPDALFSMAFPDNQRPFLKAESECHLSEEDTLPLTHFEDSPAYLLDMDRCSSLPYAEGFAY
ELF4, sequence (Q99607 whole entry): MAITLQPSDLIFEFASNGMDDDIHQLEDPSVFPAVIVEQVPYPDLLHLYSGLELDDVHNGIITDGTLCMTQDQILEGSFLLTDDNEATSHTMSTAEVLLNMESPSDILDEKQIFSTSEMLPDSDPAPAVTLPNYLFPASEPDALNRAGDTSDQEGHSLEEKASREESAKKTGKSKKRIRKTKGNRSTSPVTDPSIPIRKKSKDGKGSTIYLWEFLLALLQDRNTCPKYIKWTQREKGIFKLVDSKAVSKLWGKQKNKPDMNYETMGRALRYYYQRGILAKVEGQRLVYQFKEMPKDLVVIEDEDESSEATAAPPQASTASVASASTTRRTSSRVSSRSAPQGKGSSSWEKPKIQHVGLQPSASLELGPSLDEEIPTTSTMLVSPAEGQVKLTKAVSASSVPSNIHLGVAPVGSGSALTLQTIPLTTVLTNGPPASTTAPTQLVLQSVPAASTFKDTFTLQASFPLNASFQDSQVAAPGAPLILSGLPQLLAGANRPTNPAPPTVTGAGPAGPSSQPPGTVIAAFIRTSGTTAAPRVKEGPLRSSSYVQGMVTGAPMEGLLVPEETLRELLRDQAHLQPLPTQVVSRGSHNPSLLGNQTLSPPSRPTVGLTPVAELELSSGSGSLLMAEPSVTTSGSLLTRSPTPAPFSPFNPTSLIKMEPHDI
ETV1, sequence (P50549 whole entry): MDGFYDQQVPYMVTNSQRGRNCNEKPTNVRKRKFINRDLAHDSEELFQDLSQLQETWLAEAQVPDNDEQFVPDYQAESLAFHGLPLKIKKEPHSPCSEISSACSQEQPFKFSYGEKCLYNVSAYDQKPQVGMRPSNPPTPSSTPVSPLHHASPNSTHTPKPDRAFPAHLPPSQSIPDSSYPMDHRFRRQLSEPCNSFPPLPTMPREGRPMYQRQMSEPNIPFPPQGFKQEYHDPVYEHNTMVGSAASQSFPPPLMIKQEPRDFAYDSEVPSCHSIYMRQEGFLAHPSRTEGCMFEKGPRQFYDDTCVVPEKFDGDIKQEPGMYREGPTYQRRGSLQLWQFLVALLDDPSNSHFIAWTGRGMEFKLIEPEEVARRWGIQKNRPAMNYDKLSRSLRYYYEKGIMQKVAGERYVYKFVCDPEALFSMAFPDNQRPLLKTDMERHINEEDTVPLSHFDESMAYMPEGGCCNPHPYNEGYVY

On to CTGAAT, for which the binding signal with FEV is 1.32 fold enrichment (6-mer frequency, TF over GST control); with ETV5 it was 1.29 fold enrichment (6-mer frequency, TF over GST control); with HSF1, 1.37 fold enrichment (6-mer frequency, TF over GST control); with SPIC it was 1.29 fold enrichment (6-mer frequency, TF over GST control); with ELF4, 1.29 fold enrichment (6-mer frequency, TF over GST control); with ELK4, 1.31 fold enrichment (6-mer frequency, TF over GST control). Also, the binding signal with ETV2 was 1.5 fold enrichment (6-mer frequency, TF over GST control); with ELF3, 1.15 fold enrichment (6-mer frequency, TF over GST control); in the assay with CRX it was 1.34 fold enrichment (6-mer frequency, TF over GST control); with ETV1, 1.36 fold enrichment (6-mer frequency, TF over GST control); with ERF, 1.47 fold enrichment (6-mer frequency, TF over GST control); with ETV3L, 1.32 fold enrichment (6-mer frequency, TF over GST control). The binding signal in the assay with ETS2 was 1.32 fold enrichment (6-mer frequency, TF over GST control); in the assay with SPDEF it was 1.53 fold enrichment (6-mer frequency, TF over GST control); with ETV7, 1.17 fold enrichment (6-mer frequency, TF over GST control); in the assay with ELF5, 1.18 fold enrichment (6-mer frequency, TF over GST control); with ETV3, 1.29 fold enrichment (6-mer frequency, TF over GST control); in the assay with ETV6, 1.22 fold enrichment (6-mer frequency, TF over GST control).

Source of the values: publication PMC7862700, “An all-to-all approach to the identification of sequence-specific readers for epigenetic DNA modifications on cytosine”.
